A selection: hits, their analogues and other compounds. The true share with any hit is near 2.7%.
12-LOX inh – ALOX12 (human) lipoxygenase inhibition; P18054; purified 12hLO, xylenol orange hydroperoxide absorbance; Potency, µM (doses to about 108 µM), without a hit: at the top dose activity change, negative = inhibition, most hits filed as inhibitors; 1.1% of 580,000 active; AID 1671190; further: on the % scale 0 is the no-effect control and ±100 the full control effect
Target sequence (P18054 whole entry, looked up): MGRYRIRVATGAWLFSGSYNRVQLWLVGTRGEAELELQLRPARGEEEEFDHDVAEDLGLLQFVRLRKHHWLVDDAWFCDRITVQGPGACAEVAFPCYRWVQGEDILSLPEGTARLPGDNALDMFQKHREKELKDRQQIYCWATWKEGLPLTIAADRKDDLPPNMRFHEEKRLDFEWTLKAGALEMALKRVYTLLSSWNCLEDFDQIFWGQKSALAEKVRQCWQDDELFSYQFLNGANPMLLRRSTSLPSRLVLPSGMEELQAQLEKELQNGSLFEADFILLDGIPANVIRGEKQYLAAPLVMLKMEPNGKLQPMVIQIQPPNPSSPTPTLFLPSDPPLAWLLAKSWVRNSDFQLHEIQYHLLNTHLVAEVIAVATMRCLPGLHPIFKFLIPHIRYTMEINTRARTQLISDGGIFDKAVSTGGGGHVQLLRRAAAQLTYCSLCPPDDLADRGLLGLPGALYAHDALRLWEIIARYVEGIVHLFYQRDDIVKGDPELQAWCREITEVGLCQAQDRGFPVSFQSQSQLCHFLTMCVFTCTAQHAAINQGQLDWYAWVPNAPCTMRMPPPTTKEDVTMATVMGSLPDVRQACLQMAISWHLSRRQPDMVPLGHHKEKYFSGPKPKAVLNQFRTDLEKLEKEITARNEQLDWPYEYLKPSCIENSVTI
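Hydroperoxide product was detected by ferrous iron/xylenol orange as the 573 to 405 nm absorbance ratio. Arachidonic acid at 40 uM (final) was turned over for 30 min at room temperature by 150 nM human 12hLO, pH 7.0 Hepes buffer, after 15 min compound preincubation.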
ATXN2 expr inh – ATXN2 expression inhibition | AID 1745845 | Potency, µM (top dose mostly 57 µM), without a hit: at the top dose activity change, negative = inhibition, most hits filed as inhibitors | HEK-293 ATXN2-luciferase reporter, luminescence, 24 h | 0.72% of 360,000 active; further: on the % scale 0 is the no-effect control and ±100 the full control effect; nearly all actives have a fitted effect of over 55% in size
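qHTS (up to 57 uM final) was run with 24 h compound exposure of reporter cells at 37 °C. Each well was multiplexed: SteadyGlo luminescence measured ATXN2-luciferase expression after a fluorogenic Gly-Phe-AFC viability readout (25 uM final).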
ATXN viability – cell viability loss in ATXN counter-screen; S2 cells (HEK-293 line with an ATXN2-luciferase reporter) viability, CellTiter-Fluor protease fluorescence, 24 h; Potency, µM (titrated, usually from 56.7 µM), most hits filed as cytotoxic; 0.49% of 400,000 active; AID 651635; further: nearly all actives have a fitted effect of over 40% in size
TGFb inhibitor – blocks TGF-b signaling; HepG2 CAGA-GFP TGF-b/SMAD3 reporter, GFP fluorescence, 18 h; TGF-beta stimulated, 500 pg/mL final; Potency, µM (series often up to 46.1 µM), inactives show at the top dose activity, negative = inhibition, usual class: inhibitors; 1.2% of 410,000 active; further: on the % scale 0 is the no-effect control and ±100 the full control effect; nearly all actives have a fitted effect of over 65% in size
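Inhibition of TGF-beta-driven CAGA-GFP reporter expression in HEPG2 cells is measured by cellular GFP fluorescence after 18 h stimulation with 500 pg/mL recombinant TGF-beta in 1% FBS medium at 37 degrees C.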
HepG2 tox – kills HepG2 cells in TGF-b inhibitor counter-screen | HepG2 CAGA-GFP viability, ATP luminescence, 18 h | Potency, µM (highest dose often 46.1 µM), without a hit: at the highest dose activity change, negative = cytotoxicity, actives largely listed as cytotoxic | 0.76% of 410,000 active | AID 588856
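CellTiter-Glo luminescence gave cytotoxicity after 18 hours at 37 degrees C. The cells were HepG2 CAGA-GFP in 1% FBS DMEM, stimulated with 500 pg/mL TGF-beta after compound addition. %Activity was normalised to no-cell wells (complete cell-killing) and DMSO (no toxicity), and curves were fitted and classified.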
Numbers without * were called inactive; i = inactive; ? = inconclusive; · = no result given; ! = not active in a repeat; [ ] = remark or other dose. The call rests on the fitted dose curve; in most records, active means well fitted curve in the direction sought with a large enough effect; inconclusive means small, poorly fitted or top-dose-only effect, or another doubt; inactive means no such curve, though single readings can be large; an effect the other way counts as inactive or inconclusive. Potency means the concentration at half of the fitted maximal effect.

SMILES	12-LOX inh	ATXN2 expr inh	ATXN viability	TGFb inhibitor	HepG2 tox
C[N+](C)(C)c1ccc(/C=C/c2ccnc3ccccc23)cc1	·	·	·	?	2%
COc1ccccc1Nc1sc(C(=O)c2ccc(Br)cc2)c(N)c1C(N)=O	-34%	·	·	·	·
COc1ccc(NC(NC(=O)c2ccc(OC)cc2)C(Cl)(Cl)Cl)cc1 (stereo not given)	?	-3%	i	0%	-10%
Cc1ccc(-n2c(SCc3ccccc3F)nc3[nH]ncc3c2=O)cc1Cl	?	?	35µM*	?	-97%
Cc1cscc(C)c1=S	18µM*	·	·	0%	-8%
O=C(COC(=O)C12CC3CC(CC(C3)C1)C2)Nc1ccc(Cl)cc1[N+](=O)[O-]	35%	·	·	·	·
C=CCN1CCN(C(=O)CCC[C@H]2NC[C@@H]3C[C@H]2CN(Cc2ccccc2)C3)CC1	5.6µM*	·	·	·	·
CCOCCCNc1nc2c(c(=O)[nH]c(=O)n2C)n1CCC(C)C	24%	·	·	·	·
OCCOCCn1c(-c2ccccc2)nc(=S)c2c1CCCC2	40µM*	-4%	i	4%	-6%
NC(COCc1ccccc1)c1csc(NC(=O)Nc2cccc(C(F)(F)F)c2)n1 (stereo not given)	?	?	·	14µM*	-106%
CC(C)NC(=O)NC(=O)COc1ccc2ccc(=O)oc2c1	18%	·	·	·	·
COc1cc2c(cc1NC(=O)Nc1ccccc1)oc1ccccc12	?	4%	i	?	7.1µM*
COc1ccc(-c2nnc(SCc3csc(Nc4ccc(C)cc4)n3)o2)c(OC)c1	-27%	·	·	·	·
O=C(Nc1cccc(C(F)(F)F)c1)N[C@H]1CO[C@H]2[C@@H]1OC[C@@H]2n1cc(CC2CCCCC2)nn1	16%	·	·	·	·
O=C1/C(=C/c2ccccn2)COc2ccccc21	-4%	14%	i	-6%	-17%
COc1ccc(Cc2c(-c3ccco3)nc3ccc(Cl)cn23)c(C)c1	?	-8%	i	22µM*	-47%
Cc1ccc(NC(=O)CN2C(=O)N/C(=C/c3cc(C)n(-c4cccc(C(=O)O)c4)c3C)C2=O)cc1	18µM*	10%	i	3%	0%
COc1ccccc1-c1nnc(SCC(=O)NCc2c(C)c(Cl)cc(C(C)C)c2O)o1	13%	?	?	18µM*	-101%
O=C(NC(NCc1cccnc1)(C(F)(F)F)C(F)(F)F)c1cccnc1	12%	·	·	·	·
CCCCN(CCCC)C(=S)[S-].CCCCN(CCCC)C(=S)[S-].[Zn+2]	·	·	8.9µM*	·	·
COc1ccc(C(=O)/C=C/C(=O)N(Cc2ccccc2OC)C(C(=O)NC2CCCCC2)c2ccncc2)c(O)c1 (stereo not given)	-8%	24µM*	·	?	9%
CC(Sc1cccc2cccnc12)C(=O)NC(=O)NC1CC1 (stereo not given)	19%	·	·	·	·
O=C(Cn1sc2ccccc2c1=O)Nc1ccc(F)cc1	-111%	?	·	18µM*	22µM*
COc1ccc(/C=N/NC(=S)N[C@H]2CC3CCC2C3)cc1 (stereo not given in full)	10µM*	7%	i	0%	-43%
O=c1[nH]c(=O)n(Cc2ccc(Oc3ccccc3)cc2)cc1Br	-6%	·	·	·	·
SMILES	12-LOX inh	ATXN2 expr inh	ATXN viability	TGFb inhibitor	HepG2 tox
CCCCNC1=CC(=O)C(=O)c2ccccc21	?	·	?	3.5µM*	7.1µM*
COc1cccc(/C=C/C(=O)Oc2ccc(Br)cc2)c1	-23%	·	·	·	·
Cc1ccccc1OCc1n(CC(=O)OC2CC(C)CCC2C(C)C)c2ccccc2[n+]1C (stereo not given)	?	?	25µM*	7.9µM*	16µM*
CCC(C)[C@H]1COCCS(=O)(=O)N1Cc1ccc(Cl)cc1Cl (stereo not given in full)	9%	-9%	i	10µM*!	-32%
Cc1ccc(C(C[N+](=O)[O-])c2c(-c3ccccc3O)[nH][nH]c2=O)cc1 (stereo not given)	40µM*	56%	?	?	7.9µM*
CCOC(=O)C1=C(CSc2nc3ccccc3s2)NC(=O)NC1c1cc(C)ccc1C (stereo not given)	9%	-36%	?	11µM*	11µM*
COCCNC(=O)COC(=O)c1cc(-c2ccc(-c3ccccc3)cc2)nc2ccccc12	15%	·	·	·	·
C[C@H]1CN([C@@H](C)CO)C(=O)c2cc(NC(=O)Cc3ccccc3)ccc2O[C@H]1CN(C)Cc1ccccc1	-15%	1%	i	-8%	-5%
CC1=C(C(=O)N(C)C)CC(CC(=O)NC(c2ccccc2)c2ccccc2)C(=O)N1Cc1ccc(C(C)(C)C)cc1 (stereo not given)	0%	?	?	?	-5%
COc1ccc([C@H]2N[C@]3(CCCN(Cc4ccc(F)cc4)C3=O)[C@H]3C(=O)N(Cc4ccccc4)C(=O)[C@@H]23)cc1	35µM*	8%	i	-2%	-23%
CCOc1ccccc1N(CC)C(=O)Cn1nc(Cc2ccncc2)c2ccccc2c1=O	-2%	·	·	·	·
Cc1ccc(Cc2c(C)nc3c(-c4ccccc4)c(C)[nH]n3c2=O)cc1	-14%	16µM*	?	?	-35%
Oc1cccc(C(Nc2nccs2)c2ccc3cccnc3c2O)c1 (stereo not given)	?	?	i	14µM*	-26%
COC(=O)c1ccc([C@H]2Nc3ccc(S(=O)(=O)Nc4ccc(C)cc4)cc3[C@H]3C=CC[C@H]32)cc1	?	5%	?	-3%	-5%
O=C1CC(O)(C(F)F)Oc2ccc3ccccc3c21 (stereo not given)	322%	-6%	i	-21%	-35%
S=c1[nH]nc(-c2ccccn2)n1/N=C/c1cccc2ccccc12	5.6µM*	-19%	i	11%	-9%
NC(=NCCc1c[nH]c2ccccc12)NC(=O)c1ccc(Cl)cc1	40µM*	1%[11.3 µM]	i	?	-13%
CC(C)(C)C(=O)N1N=C(c2ccsc2)CC1c1ccc2nccnc2c1 (stereo not given)	16%	·	·	·	·
CC(C)CC(=O)Nc1cccc(-c2nc3cc(Cl)ccc3o2)c1	-4%	·	·	·	·
Cc1noc(CSc2ccccc2C(=O)N2CCC(C)CC2)n1	9%	·	·	·	·
Cc1cccc(COC[C@H](Cc2ccccc2)N2CCN(C(=O)c3cccc(C)c3)CCC2=O)c1	?	-27%	25µM*	·	·
CCCCCOc1ccc(NC(=O)CSc2cccc3cccnc23)cc1	-13%	-38%	i	?	20µM*
Cc1oc(-c2ccccc2)nc1C(=O)Nc1ccccc1F	0%	·	·	·	·
CC(C)CN(C(=O)CCNC(=O)c1ccc(Cl)cc1)C1CCS(=O)(=O)C1 (stereo not given)	-1%	?	28µM*	-1%	-1%
CC(=O)N1CCC2(CC1)NC(=O)N(c1ccccc1)N2	?	-12%	i	9%	13%
CN(C)c1ccc(C(=O)N2CCC3(CC2)NC(=O)N(c2ccccc2)N3)cc1	2.8µM*	·	·	·	·

High-throughput results: PubChem, National Center for Advancing Translational Sciences (NCATS)
